Measurements taken from PubChem BioAssay (NCATS).
Calls of active or inactive are those of the source. Calls follow the shape of the dose curve; as a rule, active = well fitted curve in the direction sought with a large enough effect; inactive = no such curve, though single readings can be large or run the other way.

molecular target: Alpha-galactosidase (Coffea arabica) (UniProt Q42656); experiment: Counterscreen for Glucocerebrosidase Inhibitors: qHTS Assay for Coffee Bean alpha-Galactosidase at pH 5.9 (AID 998); conditions: coffee bean alpha-galactosidase enzyme assay; series mostly up to 76.9 µM; activity, negative = inhibition: at the top concentration;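 also: plate controls were uninhibited enzyme for no effect and no-enzyme basal signal for full effect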
Outline: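 Enzyme 2 nM + cpd (0.7 nM–77 uM titration) + 4-MU-alpha-Gal 80 uM, pH 5.9 citrate/Tween-20, RT 20 min, NaOH/glycine stop pH 10, fluor 365/440. Normalized to no-enzyme and full-activity controls; Hill-fit AC50.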

Alpha-galactosidase (Coffea arabica), sequence (Q42656 whole entry, looked up): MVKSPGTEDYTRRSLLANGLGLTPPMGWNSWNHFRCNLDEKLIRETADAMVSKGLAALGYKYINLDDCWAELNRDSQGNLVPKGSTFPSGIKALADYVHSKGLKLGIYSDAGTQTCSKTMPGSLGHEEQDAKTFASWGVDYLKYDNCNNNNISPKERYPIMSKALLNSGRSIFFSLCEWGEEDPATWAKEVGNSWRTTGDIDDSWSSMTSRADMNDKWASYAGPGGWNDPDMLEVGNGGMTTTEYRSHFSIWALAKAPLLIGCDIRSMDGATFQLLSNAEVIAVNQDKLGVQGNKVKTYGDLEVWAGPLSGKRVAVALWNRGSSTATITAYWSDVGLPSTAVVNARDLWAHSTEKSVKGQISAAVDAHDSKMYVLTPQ

Row | SMILES | activity, negative = inhibition
1 | Cc1ccc(C(=O)O[C@@H](C(=O)O)[C@@H](OC(=O)c2ccc(C)cc2)C(=O)O)cc1 (tested in a mixture with another compound) | 2.36% (inactive)
2 | NCC[C@H]1CCC[C@H](CCN)N1 | 4.41% (inactive)
3 | N[C@H](CCC(=O)N[C@H](CSN=O)C(=O)NCC(=O)O)C(=O)O | -2.09% (inactive)
4 | CC(C)COC[C@H](CN(Cc1ccccc1)c1ccccc1)N1CCCC1 | -3.81% (inactive)
5 | CC(=O)O[C@@H]1[C@H]([N+]2(C)CCCCC2)C[C@@H]2[C@@H]3CC[C@@H]4C[C@@H](OC(C)=O)[C@H]([N+]5(C)CCCCC5)C[C@@]4(C)[C@H]3CC[C@]21C | -0.969% (inactive)
